BioA inh – BioA (M. tuberculosis) enzyme inhibition | purified M. tuberculosis BioA enzyme, plate reader | inhibition, % at 9.99 µM | 0.096% of 360,000 active | AID 602481; in the data active = inhibition above about 40%
Mtb FBA inh – Mtb fructose-bisphosphate aldolase inhibition; P9WQA3; purified M. tuberculosis FBA, fluorescence read-out; inhibition, % at 1 µM; 2.3% of 360,000 active;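 note: 0% = vehicle and 100% = reference inhibitor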
Target sequence (P9WQA3 whole entry, looked up): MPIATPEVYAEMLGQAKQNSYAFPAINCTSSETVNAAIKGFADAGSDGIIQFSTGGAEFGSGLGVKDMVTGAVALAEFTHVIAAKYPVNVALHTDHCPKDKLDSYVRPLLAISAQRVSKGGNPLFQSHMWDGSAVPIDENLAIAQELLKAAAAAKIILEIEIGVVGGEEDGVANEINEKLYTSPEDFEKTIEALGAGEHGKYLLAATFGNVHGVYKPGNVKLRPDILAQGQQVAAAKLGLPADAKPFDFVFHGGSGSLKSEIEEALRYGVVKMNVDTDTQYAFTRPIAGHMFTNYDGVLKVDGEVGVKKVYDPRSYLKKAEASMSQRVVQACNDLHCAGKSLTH
BH1578 lux ind – induces V. cholerae light production without autoinducers; 0.16% of 350,000 active; activation, % at 18.7 µM; V. cholerae BH1578 lux reporter, luminescence, 6 h; in the data active = activation mostly above about 9.7%, no sharp cut-off
GDH-TPI counter-1 – counter-screen for M. tuberculosis FBA inhibitors: GDH-TPI coupled enzymes; inhibition, % at 4.8 µM; GDH-TPI coupled enzyme counterscreen, NADH absorbance; 1.2% of 360,000 active; in the data active = inhibition above about 30%;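 note: 0% = DMSO wells and 100% = wells lacking the enzyme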
Mtb FBA confirm – Mtb FBA inhibition, confirmed. shares compounds with Mtb FBA inh. purified M. tuberculosis FBA, fluorescence read-out. inhibition, % at 1 µM. 78% of 5,600 active. AID 651616;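 note: 0% = vehicle wells and 100% = reference inhibitor wells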
GDH-TPI counter-2 – inhibits GDH-TPI coupling enzymes, flagging Mtb FBA hits | 81% of 5,600 active | AID 652141 | GDH-TPI coupled enzyme counterscreen, fluorescence | shares compounds with Mtb FBA inh | inhibition, % at 1 µM; in the data active = inhibition above about 10%
* hit, by the source's call; i = inactive; . = not tested or not shown; + = active, no number. Shown are actives, neighbours in structure and some others; about 3% of the full set was active somewhere. Cut-off read from the data, not from the text of the source, unless noted: active = inhibition above about 27%; inactive = the rest.

SMILES | BioA inh | Mtb FBA inh | BH1578 lux ind | GDH-TPI counter-1 | Mtb FBA confirm | GDH-TPI counter-2
CC(C)CC#Cc1cnc2c(c1)C(=O)N([C@H](C)CO)C[C@H](C)[C@H](CN(C)Cc1ccccc1C(=O)O)O2 | 1.7 | . | . | . | . | .
Cc1oc2cc3oc(=O)c(CCC(=O)N4CCC(C(=O)O)(c5ccccc5)CC4)c(C)c3cc2c1C | -1.5 | 3.3 | -0.3 | 9.0 | . | .
CCOC(=O)c1cc2c(=O)n3cccc(C)c3nc2n(CC2CCCO2)c1=NC(C)=O (stereo unspecified) | 3.5 | 79.3* | -0.4 | 5.6 | 90.3* | 68.3*
C(=N\Nc1nc2ccccc2[nH]1)/c1c[nH]c2ccccc12 | . | 0.4 | -0.4 | 19.4 | . | .
CC1CCCN(C(=O)c2cc(-c3cccs3)nc3ccccc23)C1 (stereo unspecified) | . | 83.4* | . | 26.1 | 1.1 | -1.4
CCO[C@H]1c2c(ccc3ccc(=O)oc23)OC(C)(C)[C@@H]1O | -1.5 | 59.2* | 0.4 | 20.4 | 136.6* | 95.7*
Cc1ccccc1CNC(=O)c1ccccc1C | -0.2 | 1.4 | i | 2.3 | . | .
Cc1cc(C)cc(N(CC(=O)NC2CCCC2)C(=O)C2(C)CC(=O)N=C3C=CC=CN32)c1 (stereo unspecified) | . | 36.2* | -0.3 | 12.3 | + | 161.2*
C[C@@H]1CN([C@@H](C)CO)C(=O)c2cc(C3=CCCC3)cnc2O[C@@H]1CN(C)C(=O)c1ccccn1 | -0.5 | . | . | . | . | .
CC(C)=CCN1CCN(Cc2cccc3nonc23)CC1CCO (stereo unspecified) | . | -2.2 | 0.2 | -1.3 | . | .
COc1ccc(C2C(C#N)=C(SC)NC3=C2C(=O)CC(C)(C)C3)cc1 (stereo unspecified) | 1.7 | -0.9 | -0.5 | 1.4 | . | .
COc1ccc2[nH]c(C(=O)O)c(CCN3C(=O)c4ccc(C(=O)O)cc4C3=O)c2c1 | -3.0 | 2.5 | -0.6 | -4.4 | . | .
CCCCc1cc(=O)oc2c(C)c(OCC(=O)N3CCC(C(=O)O)(c4ccccc4)CC3)ccc12 | 2.3 | 34.5* | -0.7 | 16.7 | 182.1* | 131.3*
COC(=O)c1cc2c(s1)-c1ccc(OC)cc1CC2 | . | 109.5* | -0.4 | 18.4 | 106.5* | 94.1*
Cc1ccc(-c2cc(-c3ccc(C)o3)nc(N)c2C#N)cc1 | . | 18.9 | i | 11.9 | . | .
C[C@@H]1CN([C@H](C)CO)C(=O)c2cc(NS(=O)(=O)c3ccc(F)cc3)ccc2O[C@@H](C)CCCCO[C@@H]1CN(C)S(=O)(=O)c1ccc(F)cc1 | -3.0 | . | . | . | . | .
Cc1cc(C)c(CNC(=O)c2cc(C3CC3)nc3c2cnn3C(C)C)c(=O)[nH]1 | . | 7.0 | -2.5 | 8.4 | . | .
CCn1cc(/C=C(\NC(=O)c2ccccc2Cl)C(=O)N2CCOCC2)c2ccccc21 | 0.0 | 0.4 | -0.9 | 24.8 | . | .
CCOC(=O)c1cc(-c2cccs2)nc2onc(C)c12 | -1.1 | 41.7* | 8.3 | -6.2 | 81.8* | 74.0*
CC(C)OC(=O)c1cc(C(=O)c2cc(Br)ccc2O)coc1=N | -1.2 | 2.8 | -0.6 | 8.1 | . | .
O=C(C[C@H]1CC[C@@H]2[C@H](COC[C@@H](O)CN2Cc2cccc(C(F)(F)F)c2)O1)NCCc1ccncc1 | 0.0 | . | . | . | . | .
COc1cccc(-c2cc3nc(-c4ccccc4)cc(N4CCC5(CC4)OCCO5)n3n2)c1 | -1.7 | 64.6* | i | 2.8 | 1.4 | -4.0
Nc1ccccc1C(=O)NCCCN1CCN(c2cccc(Cl)c2)CC1 | . | 54.1* | -0.6 | 1.1 | 68.7* | 71.7*
O=C(O)C1CCN(c2ccc(S(=O)(=O)N3CCC(C(=O)O)CC3)cc2[N+](=O)[O-])CC1 | -0.5 | -3.1 | -0.4 | -0.3 | . | .
Cc1c(C)c2cc(Cl)c(OC(C)C(=O)NCCN3CCOCC3)cc2oc1=O (stereo unspecified) | 2.0 | 19.8 | -0.4 | 0.0 | . | .
SMILES | BioA inh | Mtb FBA inh | BH1578 lux ind | GDH-TPI counter-1 | Mtb FBA confirm | GDH-TPI counter-2
CCN(CC)C(=O)c1cc2c(=O)n3cccc(C)c3nc2s1 | 2.1 | 69.0* | 0.6 | 12.1 | 147.7* | 142.8*
CC(C)COc1ccc(-c2nnc(-c3ccco3)o2)cc1 | -0.9 | 42.7* | 2.1 | 1.8 | 53.7* | 43.1*
C[C@@H]1CN([C@H](C)CO)C(=O)c2cc(-c3cccnc3)cnc2O[C@H]1CN(C)C(=O)C1CCCCC1 | 4.5 | . | . | . | . | .
CC(C)(O)c1cc2ccc(C#Cc3ccsc3)cc2c(=O)o1 | -0.2 | 50.5* | i | 8.5 | 32.2* | 30.9*
COCC(=O)Nc1ccc2c(c1)[C@H]1C[C@H](CC(=O)NC3CCCC3)O[C@H](CO)[C@H]1O2 | 0.1 | . | . | . | . | .
COc1c(F)cc2[nH]c3c(c2c1F)CCNC3=O | 0.1 | 38.4* | i | -0.9 | + | 176.4*
Cc1cc2oc(C(=O)NCc3ccccc3)cc(=O)c2cc1C | -0.1 | 5.1 | -0.1 | 14.7 | . | .
CC(C)C(=O)Nc1ccc2c(c1)C(=O)N(CCC(=O)O)C2=O | 1.9 | 40.0* | . | 6.4 | 97.4* | 80.5*
